Reference: PubChem BioAssay (NCATS)
Inconclusive results are not listed. Unmarked numbers belong to inactive results. The source made the active and inactive calls. Calls follow the shape of the dose curve; as a rule, active = well fitted curve in the direction sought with a large enough effect in the signal ratio; inconclusive = small, poorly fitted or top-dose-only effect, or a change in a side signal; inactive = no such curve, though single readings can be large or run the other way; the % refers to the signal ratio.

What follows are compounds tested against Tumor necrosis factor (Homo sapiens) (UniProt P01375) (assay: qHTS assay to identify small molecules that stimulate Tumor Necrosis Factor-alpha (TNF-alpha) secretion (AID 651757; as to activation (TNF-alpha secretion): 0% is about no effect)). Details: Human cells, HTRF 665/615 ratio; series mostly up to 92.2 µM; activation (TNF-alpha secretion): at the top concentration.
From the text: National Center for Advancing Translational Sciences [NCATS]
NIH Chemical Genomics Center [NCGC]
National Institutes of Environmental Health Sciences [NIEHS]
National Toxicology Program [NTP]
Tumor Necrosis Factor-alpha (TNF-alpha), a secreted cytokine, plays an important role in inflammatory diseases and immune disorders. TNF-alpha, a 17 kDa cytokine, is mainly secreted by activated macrophages and monocytes in response to several inflammatory and immunological stimuli. To study the effect of environmental chemicals on TNF-alpha secretion, a homogeneous TNF-alpha assay was developed using Time Resolved fluorescence (HTRF) technology based on Time Resolved Fluorescent Resonance Energy Transfer (TR-FRET) (Leister et al., Current Chemical Genomics, 5:21-29, 2011). This assay allows measuring TNF-alpha secreted from the cells in a 1536-well plate format.
THP-1 cells were dispensed at 3000 cells/5ul/well in 1536-well white solid plates. After addition of 23 nl of compound, positive controls and DMSO only, the assay plates were incubated at 37 C for 17 hrs, followed by addition of 5 uLof mixture of cryptate labeled and XL665 labeled anti-TNF-alpha antibodies. After the assay plates were incubated at room temperature for 3 hr, the plates were measured by an EnVision plate reader.
Potency is read from the fitted curve at half-maximal effect.

Sequence of Tumor necrosis factor (Homo sapiens) (P01375 whole entry, looked up): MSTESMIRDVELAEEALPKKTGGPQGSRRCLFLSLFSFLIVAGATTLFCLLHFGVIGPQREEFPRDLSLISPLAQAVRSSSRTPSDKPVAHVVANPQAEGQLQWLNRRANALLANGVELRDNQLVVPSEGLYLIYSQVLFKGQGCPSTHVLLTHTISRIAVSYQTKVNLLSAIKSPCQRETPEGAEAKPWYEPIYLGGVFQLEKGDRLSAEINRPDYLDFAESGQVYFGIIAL

Compound	activation (TNF-alpha secretion)	Potency
FC(F)(F)c1ccc(Cl)cc1	-0.0232%	–
Clc1ccc(C(c2ccc(Cl)cc2)C(Cl)Cl)cc1	0.802%	–
Oc1c(Br)c(Br)c(Br)c(Br)c1Br	1.52%	–
COP(=O)(OC)O/C(=C\Cl)c1cc(Cl)c(Cl)cc1Cl	0.119%	–
O=[N+]([O-])c1cc(C(F)(F)F)cc([N+](=O)[O-])c1Cl	-0.211%	–
O=[N+]([O-])C(Br)Br	-0.555%	–
C[C@@H]1CC[C@@]2(OC1)O[C@H]1[C@@H](O)[C@H]3[C@@H]4CC[C@H]5C[C@@H](O[C@@H]6O[C@H](CO)[C@H](O[C@@H]7O[C@H](CO)[C@@H](O)[C@H](O[C@@H]8OC[C@@H](O)[C@H](O)[C@H]8O)[C@H]7O[C@@H]7O[C@H](CO)[C@@H](O)[C@H](O[C@@H]8O[C@H](CO)[C@@H](O)[C@H](O)[C@H]8O)[C@H]7O)[C@H](O)[C@H]6O)[C@H](O)C[C@]5(C)[C@H]4CC[C@]3(C)[C@H]1[C@@H]2C	-0.169%	–
Nc1ccccc1C(=O)OCCc1ccccc1	0.69%	–
C#CCO	0.0431%	–
O=C(CCl)c1ccccc1	0.701%	–
CC(=O)[O-].CC(=O)[O-].O.O.[Cd+2]	1.44%	–
[Cd+2].[Cl-].[Cl-]	2.21%	–
c1ccc2cc3c(cc2c1)-c1cccc2cccc-3c12	1.21%	–
OC(c1ccc(Cl)cc1)(c1ccc(Cl)cc1)C(Cl)(Cl)Cl	0.701%	–
N#CC(Cl)Cl	-0.0471%	–
[CH3][Hg][Cl]	0.74%	–
N#CSCSC#N	-0.427%	–
C(=NC1CCCCC1)=NC1CCCCC1	-0.916%	–
O=C1C2(Cl)C3(Cl)C4(Cl)C(Cl)(Cl)C5(Cl)C3(Cl)C1(Cl)C5(Cl)C24Cl (stereo not drawn)	–	inactive
ClC1=C(Cl)C2(Cl)C3C(Cl)C(Cl)CC3C1(Cl)C2(Cl)Cl (stereo not drawn)	1.81%	–
c1ccc2c(c1)c1cccc3ccc4cccc2c4c31	–	29.8 µM (active)
O=C(O)C1C(C(=O)O)C2(Cl)C(Cl)=C(Cl)C1(Cl)C2(Cl)Cl (stereo not drawn)	0.882%	–
CCCCCCCCn1sccc1=O	0.519%	–
